Abeta yeast res = qHTS for compounds that reverse cellular toxicity of Amyloid beta (A-beta) peptide in yeast: Primary Screen; yeast expressing A-beta42, growth rescue, OD600, 48 h; response scale: 0% DMSO, 100% iron-clioquinol control; Potency, µM (highest dose often 46.1 µM), hits mostly activators; 0.063% of 410,000 active; also: nearly all actives have a fitted effect of over 55% in size
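Yeast A-beta toxicity model in growth medium with pinned compounds, 48 h at 30 C; growth read as absorbance at 600 nm. Normalized to FeCl3/clioquinol equimolar mix (positive) and DMSO (negative).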
aSyn rescue = qHTS of alpha-syn Inhibitors | Yeast expressing alpha-synuclein, growth rescue, BacTiter-Glo, 24 h | Potency, µM (series often up to 46.1 µM), actives largely listed as activators | 0.14% of 370,000 active; also: nearly all actives have a fitted effect of over 65% in size
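Screening used galactose-induced yeast with toxic alpha-synuclein levels, exposed to compound for 24 hr at 30 deg C. Cell growth, read with BacTiter-Glo luminescence, gave the measured signal.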
FUS yeast rescue = qHTS for Suppressors of FUS Proteinopathy: Primary screen using FUS-linked yeast assay; Potency, µM (top dose mostly 76.6 µM), usual class: activators; S. cerevisiae FUS-expressing, growth rescue, OD600, 24 h; 0.24% of 390,000 active; also: nearly all actives have a fitted effect of over 55% in size
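Cultures pregrown in 2.5% raffinose medium are shifted to minimal medium containing 2% galactose to express toxic FUS. Compounds are tested at several concentrations. After 24hr at 30C, growth is quantified at 600 nm absorbance.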
TDP43 rescue = qHTS of TDP-43 Inhibitors; Potency, µM (doses to about 46.1 µM), hits mostly activators; 1.8% of 410,000 active; TDP-43 expressing yeast growth rescue, BacTiter-Glo, 24 h; also: nearly all actives have a fitted effect of over 50% in size
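Growth rescue of TDP-43-toxic yeast measured as ATP luminescence (BacTiter-Glo). Cells grown to mid-log in raffinose, induced in galactose at OD600=0.02, exposed to compound 24 hr at 30 deg C.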
Large screens that a line does not name were inactive. Most compounds without a hit are left out; they make up all but 2.1% or so of the library. Calls follow the shape of the dose curve; as a rule, active = well fitted curve in the direction sought with a large enough effect; inconclusive = small, poorly fitted or top-dose-only effect, or another doubt; inactive = no such curve, though single readings can be large; an effect the other way counts as inactive or inconclusive.

Cc1cc(S(=O)(=O)Nc2ccc3ccccc3c2)c(C)s1	aSyn rescue 18µM, TDP43 rescue inconclusive
Cc1csc(Nc2ccc(Cl)cc2)n1	Abeta yeast res inconclusive, TDP43 rescue 16µM
COc1ccc(C(=O)c2sc(Nc3ccccc3)nc2N)cc1	none
CCSc1nc2ccccc2n1Cc1ccccc1F	TDP43 rescue 14µM
COc1cc2nc(N3CCOCC3)nc(NC3CC3)c2cc1OC	none (no result: Abeta yeast res, FUS yeast rescue, TDP43 rescue)
CCCCN(C)c1ncnc2c1cnn2-c1cccc(Cl)c1	TDP43 rescue 13µM (no result: aSyn rescue)
COc1ccc2c(-c3ccccc3)cc(SCC(=O)N(C)C)nc2c1	TDP43 rescue 22µM
CCOC(=O)Cn1c(CN(Cc2ccccc2)Cc2ccccc2)nc2c1c(=O)n(C)c(=O)n2C	FUS yeast rescue inconclusive, TDP43 rescue 22.4µM
C[C@@H](CCCCC1(C)OCCO1)CCC(=O)N(c1ccccc1)c1ccccc1	none (no result: Abeta yeast res, aSyn rescue, TDP43 rescue)
COc1ccc(CNC(=O)c2sc3nc(C)c(Cl)c(C)c3c2N)cc1	none (no result: Abeta yeast res, aSyn rescue, TDP43 rescue)
Cc1oc2ncnc(N3CCCCC3)c2c1C(=O)N1CCN(c2cccc(C(F)(F)F)c2)CC1	FUS yeast rescue inconclusive, TDP43 rescue 22.4µM (no result: aSyn rescue)
C=C(C)Cn1c(-c2ccccc2)nc2ccccc21	none
Cc1ccc(NC(=O)Cn2nnc(-c3ccncc3)n2)cc1C	none (no result: Abeta yeast res, aSyn rescue, TDP43 rescue)
O=C(CSc1nccn(-c2cccc(F)c2)c1=O)Nc1ccc(Cl)cc1F	TDP43 rescue 18µM
O=C(Nc1ccc2c(c1)OCCO2)C(c1ccncc1)n1c(=O)c(-c2cc3ccccc3[nH]2)nc2ccccc21 (stereo unspecified)	TDP43 rescue 28.2µM
COc1ccc(C(=O)O/N=C(\N)c2ccccc2)c(OC)c1	TDP43 rescue 14.1µM
COc1ccccc1N1CCN(C(=O)c2oc3cc(C)cc(C)c3c2C)CC1	FUS yeast rescue inconclusive, TDP43 rescue 22.4µM
Cc1ccccc1Nc1c(-c2ccc(Br)cc2O)nc2sccn12	none (no result: aSyn rescue)
CCOc1ccc(-c2noc(CCC(=O)O)n2)cc1	TDP43 rescue 32µM
Cc1nc2ccc(S(=O)(=O)NCC(=O)NCc3ccccc3C)cc2s1	none (no result: Abeta yeast res, aSyn rescue, TDP43 rescue)
Cc1cccc(NC(=O)c2oc3ccc(S(=O)(=O)N4CCC5(CC4)OCCO5)cc3c2C)c1C	FUS yeast rescue inconclusive (no result: aSyn rescue)
CCOC(=O)C1=NNC(C(=O)c2ccc(C)cc2)C1c1ccc(OC)cc1 (stereo unspecified)	TDP43 rescue 20µM
COCCNC(=S)N/N=C/c1c2ccccc2cc2ccccc12	Abeta yeast res inconclusive, TDP43 rescue inconclusive
CCCC[C@@H]1Cc2[nH][nH]c(=O)c2[C@H](c2ccc(C(C)C)cc2)O1	FUS yeast rescue inconclusive, TDP43 rescue 20µM
Cc1ccc(CNC(=O)C2(C)CCN2C(=O)Cc2ccc(-c3ccccc3)cc2)cc1 (stereo unspecified)	aSyn rescue inconclusive, TDP43 rescue 35µM
Cc1nc(C)c(-c2csc(Nc3ccc(Cl)cn3)n2)s1	TDP43 rescue 13µM
COc1ccc(CNC(=O)CCc2nc3cccnc3n2Cc2ccccc2)cc1	FUS yeast rescue inconclusive (no result: aSyn rescue)
COc1ccc(C(=O)/C=C/C(=O)N(Cc2ccc3c(c2)OCO3)C(C(=O)NC2CCCCC2)c2ccncc2)c(O)c1 (stereo unspecified)	aSyn rescue inconclusive, TDP43 rescue inconclusive (no result: FUS yeast rescue)
Cc1nc(-c2ccccc2)sc1-c1ccn[nH]1	TDP43 rescue 14µM
N=C1SCC(=O)N1c1ncc(Cc2cccc(Cl)c2)s1	TDP43 rescue 8.9µM
CCCCCCCC(=O)N[C@H]1CC[C@@]23CCCN2C(=O)CCC[C@H]3[C@H]1C	none (no result: Abeta yeast res, aSyn rescue, TDP43 rescue)
COc1cc(C2(C)SCCCS2)cc(OC)c1OC	none
C[C@H](O)[C@@H]1CN2CCc3c([nH]c4cccc(-c5ccccc5)c34)[C@@H]2C[C@@H]1N(C)C(=O)Nc1ccccc1	none (no result: Abeta yeast res, aSyn rescue, TDP43 rescue)
CCCCC(CC)CNC(=O)CN1C(=O)CSc2ccc(S(=O)(=O)N3CCOCC3)cc21 (stereo unspecified)	none (no result: aSyn rescue)
O=C(O)C1CCCCC1C(=O)Nc1ccc2c(c1)OCCO2 (stereo unspecified)	none
COc1cccc(-c2cc(N3CCN(C(=O)c4ccoc4)CC3)n3nc(-c4cccc(Cl)c4)cc3n2)c1	TDP43 rescue 3.5µM
Cn1ccc2c(-c3ccc(C(=O)O)cc3)cc3c(c21)C1CCC3C1 (stereo unspecified)	TDP43 rescue 28µM
C[C@H]1CCC/C=C/C(=O)c2c(cc(O)c(Cl)c2O)CC(=O)O1	none (no result: Abeta yeast res, aSyn rescue, TDP43 rescue)
CN[C@H]1C[C@H]2c3[nH]c4cccc(-c5ccc6c(c5)OCO6)c4c3CCN2C[C@H]1[C@H](C)O	none (no result: Abeta yeast res, aSyn rescue, TDP43 rescue)
COc1ccc(C2C3=C(N=C4SCC(=O)N42)c2ccccc2CC3)cc1OC (stereo unspecified)	FUS yeast rescue 35.5µM
O=C(Nc1ccc2c(c1)OCCO2)C1CC1c1ccccc1 (stereo unspecified)	Abeta yeast res inconclusive, TDP43 rescue 25µM (no result: FUS yeast rescue)
COc1ccc(C(=O)c2sc(Nc3ccccc3F)nc2N)cc1	TDP43 rescue 20µM
O=C1C=C(c2ccc(OC(F)(F)F)cc2)C[C@@H](c2ccc(F)cc2)C1	Abeta yeast res inconclusive, TDP43 rescue 14µM
Clc1ccc(Nc2nc(C3CC3)cs2)cc1	TDP43 rescue 14.1µM
Cc1ccc(S(=O)(=O)c2c(N)n(Cc3ccco3)c3nc4ccccc4nc23)cc1	FUS yeast rescue 22µM
Cc1nc(N2CCN(C(=O)C3CCCCC3)CC2)c2c3c(sc2n1)CCCC3	none (no result: Abeta yeast res, aSyn rescue, TDP43 rescue)
COC(=O)C1=NN(C(=O)c2ccc(Cl)cc2)C(O)(c2ccccc2)C1 (stereo unspecified)	aSyn rescue 20µM
COCc1cc(=O)[nH]c(SCCS(=O)(=O)c2ccc(Cl)cc2Cl)n1	TDP43 rescue 6.3µM
CC(=O)Nc1ccc(-c2csc(Nc3ccc(Cl)cn3)n2)cc1	none
CC(C)(C)Cc1c(-c2cccc(Cl)c2)nc2ccc(Cl)cn12	none
COc1ccc2c(c1)CC/C2=N\OC(=O)c1cccc(C)c1	TDP43 rescue 5.01µM (no result: FUS yeast rescue)
CCOC(=O)CSc1c(-c2ccc(Cl)cc2)[nH]c2ccccc12	none
Cc1cccc(C)c1-n1nnnc1C1c2ccccc2C(=O)N1CCc1ccccc1F (stereo unspecified)	TDP43 rescue 35.5µM
CCCCn1c(=O)c(C(=O)OCC)c(O)c2ccccc21	FUS yeast rescue inconclusive, TDP43 rescue 16µM
Cc1ccc2c(c1)C1CS(=O)(=O)N(Cc3ccccc3)C(=O)N1C2 (stereo unspecified)	none (no result: Abeta yeast res, aSyn rescue, TDP43 rescue)
CCOC(=O)C1=NNC(C(=O)c2ccc(Cl)cc2)C1c1ccc(OC)cc1 (stereo unspecified)	TDP43 rescue inconclusive
N#Cc1cnc(SCCc2ccccc2)nc1N	TDP43 rescue 13µM
Cc1ccc(-c2nc3ccc(Cl)cn3c2Cc2cccc(Cl)c2)cc1	FUS yeast rescue inconclusive, TDP43 rescue 20µM
CCOC(=O)Cc1c(-c2cccc(Br)c2)nc2c3ccccc3ccn12	TDP43 rescue 22µM
CC(C)C[C@@H]1COc2cc(Br)ccc2S(=O)(=O)N1Cc1cn(CCC2OCCO2)nn1	none (no result: Abeta yeast res, aSyn rescue, TDP43 rescue)
CCOC(=O)C1=C(CNCc2ccccc2)NC(=O)NC1c1ccc(C)cc1 (stereo unspecified)	none (no result: aSyn rescue)
CCCCC1=CC2=C(c3ccco3)C(=O)C(C)(OC(=O)c3ccc(OC)cc3)C(=O)C2=CN1CC1CC1 (stereo unspecified)	FUS yeast rescue 20µM

Assay outcomes from PubChem BioAssay.
